Several values for one entry are separate records, joined by “and”; a condition that tells them apart may be missing. Equal entries are not always repeated. Some compounds were tested as several samples or in several runs, with calls that do not always agree. Activity calls are given as the source filed them. How the source made its calls: active means hit-call score of the fitted dose curve at least 0.9, where 1 is the maximum; inactive means score below 0.9.

Sequence of Paired box protein Pax-6 (Homo sapiens) (P26367 whole entry, looked up): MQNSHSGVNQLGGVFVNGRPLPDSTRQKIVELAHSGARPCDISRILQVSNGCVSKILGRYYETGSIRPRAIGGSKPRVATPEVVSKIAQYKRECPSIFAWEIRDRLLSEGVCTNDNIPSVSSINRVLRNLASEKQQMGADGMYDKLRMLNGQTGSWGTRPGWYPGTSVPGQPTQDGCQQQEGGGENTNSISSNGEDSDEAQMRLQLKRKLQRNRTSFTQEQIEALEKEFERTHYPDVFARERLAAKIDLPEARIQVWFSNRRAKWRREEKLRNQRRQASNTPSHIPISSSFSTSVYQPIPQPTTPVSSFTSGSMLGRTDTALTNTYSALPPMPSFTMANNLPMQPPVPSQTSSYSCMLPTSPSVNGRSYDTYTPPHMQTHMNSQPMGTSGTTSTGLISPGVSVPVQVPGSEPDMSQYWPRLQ

The assay has as its target Paired box protein Pax-6 (Homo sapiens) (UniProt P26367). Put plainly: ATG_Pax6_CIS: Attagene CIS-FACTORIAL HepG2 Assay for human Paired Box 6 (PAX6) (AID 2282956). The following applies: HepG2 CIS-FACTORIAL PAX6 reporter transcription, RNA readout; actives raise or lower the signal. The protocol: ATG_CIS is a cell-based, multiplexed-readout assay that uses HepG2, a human liver cell line, with measurements taken at 24 hours after chemical dosing in a 24-well plate.ATG_Pax6_CIS is one of 52 assay component(s) measured or calculated from the ATG_CIS assay. It is designed to make measurements of mRNA induction, a form of inducible reporter, as detected with fluorescence intensity signals by Reverse transcription polymerase chain reaction (RT-PCR) and Capillary electrophoresis technology.Data from the assay component ATG_Pax6_CIS was analyzed into 1 assay endpoint. This assay endpoint, ATG_Pax6_CIS, was analyzed with bidirectional fitting relative to DMSO as the negative control and baseline of activity. Using a type of inducible reporter, measures of mRNA for gain or loss-of-signal activity can be used to understand the reporter gene at the transcription factor-level as they relate to the gene PAX6. Furthermore, this assay endpoint can be referred to as a primary readout, because this assay has produced multiple assay endpoints where this one serves a reporter gene function. To generalize the intended target to other relatable targets, this assay endpoint is annotated to the dna binding intended target family, where the subfamily is paired box protein.
Human liver HepG2 cells are transiently transfected with multiple reporter transcription units (MRTUs) in 6-well plates using FuGene 6 reagent (Roche; 3 ml FuGene/1 mg DNA). The MRTU constructs are regulated by a cis-regulating element (promoter). […] A major difference between the CIS and TRANS system is that in CIS activities of endogenous TFs are measured, whereas the TRANS assay evaluates changes in activities of exogenous, chimeric NR-Gal4 proteins. […] At the end of 24 hour incubation, total RNA was isolated using TriZol reagent (Invitrogen). The isolated RNA is then reverse-transcribed using oligo(dT) primer and Mo-MLV reverse transcriptase (Invitrogen) with DNAse I (Ambion) treatment for 30 min. The one-tenth of the produced cDNA was amplified by PCR using Taq DNA polymerase (Invitrogen) and two reporter sequence-specific primers. The PCR products were fluorescently labeled by primer extension with 6-arboxyfluorescein (6-FAM) 5'-labeled reporter sequence-specific primer (2 min at 95 C, 20 s at 68 C and 10 min at 72 C) and these products were digested with 5U of HpaI (New England Biolabs) for 2h at 37 C. The fragments were purified using Qiaquick PCR columns (Qiagen), analyzed on an ABI 3130xL genetic analyzer (Applied Biosystems) with peak positions identified by using a set of X-rhodamine (ROX)-labeled MapMarker1000 molecular weight standards (BioVentures). The raw capillary electrophoresis data was processed using Attagraph software (Attagene).
`Oc1ccc(C(c2ccc(O)cc2)C(Cl)(Cl)Cl)cc1`: the compound was called inactive. As to `O=C(Nc1ccc([N+](=O)[O-])cc1Cl)c1cc(Cl)ccc1O`, the compound was called inactive.

As for `CCCN(CCC)c1c([N+](=O)[O-])cc(C(F)(F)F)c(N)c1[N+](=O)[O-]`, the call was inactive.

In general, AC50 refers to the midpoint of the concentration-response curve, whichever way the signal moves. Consider `S=C(S)NCCNC(=S)S.[Mn+2].[S-]C([S-])=NCCN=C([S-])[S-].[Zn+2]`, for which the AC50 was 9.92 µM (active) and 15 µM (active) and 12 µM (active); the outcome was inactive.

`S=C([S-])NCCNC(=S)[S-].[Mn+2]`: the compound was called inactive.

Consider `CCCN(CCC)C(=O)SCC`, for which the compound was called inactive. Consider `CCOC(=O)[C@H](C)Oc1ccc(Oc2nc3ccc(Cl)cc3o2)cc1`, for which the outcome was inactive.

On to `CC(C)CCCCCCc1ccc(O)cc1`, for which the compound was classed as inactive; the AC50 is 17.9 µM (active) and 20.8 µM (active) and 19.9 µM (active). As to `C#C[C@]1(O)CC[C@H]2[C@@H]3CCC4=CC(=O)CC[C@@H]4[C@H]3CC[C@@]21CC`, the result was inactive. On the same count and under the same terms, the same measure for `COC(=O)c1ccccc1C(=O)O`: “inactive”; for `CC(=O)S[C@@H]1CC2=CC(=O)CC[C@]2(C)[C@H]2CC[C@@]3(C)[C@@H](CC[C@@]34CCC(=O)O4)[C@H]12`: “inactive”; for `CCCCOCCOCCOCc1cc2c(cc1CCC)OCO2`: “inactive”.

Consider `O=C(c1ccccc1)C1CCCCC1`, for which the call was inactive. Take `O=C(c1ccc(O)cc1O)c1ccc(O)cc1O`: the call was inactive. Same read-out and setting: the value for `COCCO` was “inactive”; that for `CN(C)C(=O)Nc1ccc(Cl)c(Cl)c1` was “inactive”. The same measure, in the same setting: the value for `C[C@]12C[C@H](O)[C@H]3[C@@H](CCC4=CC(=O)CC[C@@]43C)[C@@H]1CC[C@@H]2C(=O)CO` was “inactive”. The same measure, in the same setting: the same measure for `COC(=O)c1ccc(I)cc1S(=O)(=O)NC(=O)Nc1nc(C)nc(OC)n1`: “inactive”; for `O=C(O)c1ccccc1`: “inactive”; for `CCCCC(CC)CN1C(=O)C2C3C=CC(C3)C2C1=O` (stereo not given): “inactive”. For `Cc1nn(C)c(Oc2ccccc2)c1C=NOCc1ccc(C(=O)OC(C)(C)C)cc1`, the AC50 is 1.88 µM (active).

Consider `CC(=O)[C@H]1CC[C@H]2[C@@H]3CCC4=CC(=O)CC[C@]4(C)[C@H]3CC[C@]12C`, for which the AC50 was 24.6 µM (active) and the compound was called inactive.

Take `CCCCC(CC)COC(=O)c1ccccc1C(=O)O` (stereo not given): the result was inactive. Regarding `CCOC(=O)c1ccc(O)cc1`, the AC50 was 100 µM (active) and the call was inactive. Turning to `CCOC(=O)C(C)Oc1ccc(Oc2cnc3cc(Cl)ccc3n2)cc1` (stereo not given), the result was inactive. For the compound `C=CCOC(Cn1ccnc1)c1ccc(Cl)cc1Cl` (stereo not given), the AC50 was 50 µM (active). Turning to `CCCCCOC(=O)COc1cc(N2C(=O)C3=C(CCCC3)C2=O)c(F)cc1Cl`, the call was inactive. In the case of `COC(=O)CSc1cc(N=c2sc(=O)n3n2CCCC3)c(F)cc1Cl`, the compound was called inactive. As to `CCCOC(=O)NCCCN(C)C`, the compound was called inactive. With `CC(C)(c1ccc(O)cc1)c1ccc(O)cc1`, the concentration at half-maximal activity (AC50) is 105 µM (active) [middle of 4 runs] and the call was inactive. Regarding `CCN(Cc1c(F)cccc1Cl)c1c([N+](=O)[O-])cc(C(F)(F)F)cc1[N+](=O)[O-]`, the AC50 is 7.64 µM (active).

Turning to `COC(=O)c1ccccc1S(=O)(=O)NC(=O)Nc1nc(OC(F)F)cc(OC(F)F)n1`, the compound was called inactive. Same read-out and setting: the same measure for `CCCOC(=O)c1ccc(C(=O)OCCC)nc1`: “inactive”; for `CC(C)(C)[C@@H](O)[C@@H](Cc1ccc(Cl)cc1)n1cncn1`: “inactive”; for `CC1(C)C(C=C(Cl)Cl)C1C(=O)OCc1cccc(Oc2ccccc2)c1` (stereo not given): “inactive”.

Values taken from PubChem BioAssay (EPA / NIEHS).
